Source: PubChem
IL-1B inflam inh: inhibitors of inflammasome signaling (IL-1 beta secretion) | THP-1 LPS/ATP IL-1B secretion, AlphaLISA, 16 h; hits give low values | activity change, % at 57.5 µM | 360,000 tested, 4.7% active; in the data active = activity change below about -50%; inconclusive = mostly about -30% to -49%
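Secreted IL-1B measured by AlphaLISA bead assay after 16 h compound exposure of THP-1 cells; compounds (final up to 57.5 uM) added 1 h before LPS (250 ng/mL) and ATP (1.25 mM) stimulation; lower signal means less secretion.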
HT1080-NT tox: kills 2HG-producing HT-1080-NT fibrosarcoma cells; AID 686970; HT-1080-NT fibrosarcoma viability, CellTiter-Glo ATP luminescence, 48 h; 360,000 tested, 1.6% active; Potency, µM (doses to about 46.1 µM), without a hit: at the top dose activity, negative = less viability, usual class: cytotoxic;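 also: NT is the 2HG producing partner of a matched IDH1 knockdown line; potency is read from the fitted curve at half-maximal effect; 0% = DMSO-treated cells and -100% = media-only wells without cells; nearly all actives have a fitted effect of over 55% in size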
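750 cells/well, RPMI + 5% FBS; 2 h settle, compound pin-transfer, 48 h at 37 degrees C. CellTiter-Glo 10 min RT, luminescence. Normalized to DMSO and media-only wells.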
HT1080 IDH1KD tx: toxicity to HT-1080 IDH1 knockdown cells (counter line) | Potency, µM (doses to about 46.1 µM), inactives show at the highest dose activity, negative = toxicity, hits mostly cytotoxic | 360,000 tested, 2% active | HT-1080 IDH1 knockdown viability, ATP luminescence, 48 h;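 also: potency is read from the fitted curve at half-maximal effect; 0% = DMSO wells and -100% = cell-free medium wells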
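HT-1080-IDH1KD cells (IDH1 knocked down), 750/well in RPMI with 5% FBS, treated with compound 48 h at 37 degrees C. Viability by CellTiter-Glo luminescence, normalised to DMSO and no-cell wells; concentration-response curves classed.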
TDP1 cell noCPT: qHTS for Inhibitors of human tyrosyl-DNA phosphodiesterase 1 (TDP1): qHTS in cells in absence of CPT. 420,000 tested, 15% active. Potency, µM (series often up to 46.2 µM), for inactives: at the top dose activity change, negative = growth inhibition, most hits filed as inhibitors. AID 686978, 2013. DT40 Tdp1-/- hTDP1 cells, no CPT, ATP luminescence, 48 h; also: potency is read from the fitted curve at half-maximal effect; nearly all actives have a fitted effect of over 55% in size
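Compound effects on proliferation are scored in DT40 Tdp1-/-;hTDP1 cells in the absence of CPT. ATP levels (CellTiter-Glo luminescence) are recorded after a ≥48 hr, 37 °C incubation.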
TDP1 cell CPT: DT40-hTDP1 cell growth loss with CPT. chicken DT40 Tdp1-/-;hTDP1 cells + 20 nM CPT, ATP luminescence, 48 h. Potency, µM (titrated, usually from 46.2 µM), inactives show at the highest dose activity change, negative = growth inhibition, hits mostly inhibitors. 420,000 tested, 12% active; also: potency is read from the fitted curve at half-maximal effect; nearly all actives have a fitted effect of over 55% in size
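Chicken DT40 Tdp1-/- cells stably complemented with human TDP1 were seeded at 400 cells/well in medium containing 20 nM camptothecin, exposed to pin-transferred compounds, and grown at 37 °C for at least 48 hr. Viability was read as ATP luminescence.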
Numbers without * were called inactive; i = inactive; ? = inconclusive; nt = not tested or not shown. An excerpt weighted towards active compounds, which were near 19% of everything screened. Unless noted, calls follow the shape of the dose curve; as a rule, active = well fitted curve in the direction sought with a large enough effect; inconclusive = small, poorly fitted or top-dose-only effect, or another doubt; inactive = no such curve, though single readings can be large; an effect the other way counts as inactive or inconclusive. Unless noted, % is scaled to controls: 0 for no effect and ±100 for the full control effect.

SMILES	IL-1B inflam inh	HT1080-NT tox	HT1080 IDH1KD tx	TDP1 cell noCPT	TDP1 cell CPT
CCCOc1ccccc1C1CC(=O)NC2=C1C(=O)CCC2 (stereo not given)	53.4	11.6µM*	8.2µM*	4.11µM*	4.11µM*
CCOc1ccc(C2C(=O)N(C3CCCCCC3)CC(=O)N2Cc2ccc(C)cc2)cc1OC (stereo not given)	nt	nt	nt	23.1µM*	23.1µM*
CCOC(=O)C(Oc1ccc(=O)n(-c2ccccc2)n1)C(C)=O (stereo not given)	-4.6	-17.1%	-3.1%	-9.7%	-9.5%
COc1ccc(C(=O)N(Cc2ccccc2)Cc2cc3cc4c(cc3[nH]c2=O)OCCO4)cc1	12.8	?	-23.3%	11.2µM*	11.2µM*
N#Cc1ccccc1OCC(=O)N1CCN(S(=O)(=O)c2ccc(Cl)cc2)CC1	26.7	-0.9%	-1.5%	?	-8.2%
Cc1ccc(-c2noc(CSc3nnc(-c4ccncc4)n3-c3ccc(C)cc3)n2)cc1	-0.4	-23.6%	?	16.4µM*	20.6µM*
CCN(CC1CCCO1)C(=O)c1cc(COc2ccccc2SC)on1 (stereo not given)	i	-6.4%	-3.4%	20.6µM*	16.4µM*
COc1ccc(C)cc1NC(=O)CNC(=O)[C@@H]1Cc2ccccc2CN1	0.5	2.1%	15.6%	0.6%	2.8%
Cn1c(C(=O)NCc2ccccn2)cc2c(=O)n(C)c3ccccc3c21	-27.6	3.5%	-5.4%	?	0.581µM*
CS(=O)(=O)c1ccc2nc(NC(=O)CC3CCCC3)sc2c1	-24.5	-29.0%	?	13µM*	?
O=C(c1ccncc1)N(Cc1ccccc1)Cc1nc2ccccc2c(=O)[nH]1	15.1	-7.4%	-1.9%	-8.9%	-0.3%
CCc1nc2ccc(C(=O)N3CCCCC3)cn2c1N(CCC(C)C)CCN(C)C	-13.7	15.9%	15.2%	-26.5%	-29.8%
COc1cccc(COC(=O)Nc2ccccc2)c1OC	-20.5	6.6%	-6.4%	?	?
CCOC(=O)C1(CCCc2ccccc2)CCN(C(=O)c2cnc(C)cn2)CC1	-13.7	-3.6%	-1.9%	20.6µM*	25.9µM*
Cc1cccc(OCC(=O)Nc2cccc(OCc3cc(=O)n4cccc(C)c4n3)c2)c1	nt	nt	nt	14.6µM*	20.6µM*
COc1ccc(N(C)S(=O)(=O)c2cccc(C(=O)OCC(=O)N(C)c3ccccc3)c2)cc1	-8.1	1.2%	-25.5%	20.6µM*	?
Cc1ccc2c(c1)cc(CN(Cc1cccnc1)C(=O)c1ccccc1)c1nnnn12	-2.0	1.9%	0.9%	0.3%	-10.0%
COc1cc(/C=N/NC(=O)c2sc(N)c(C#N)c2C)cc(Br)c1O	-77.0*	19.3%	9.2%	?	-28.8%
CCN(CC1COc2ccccc2O1)C(=S)Nc1ccc(F)cc1 (stereo not given)	-24.2	-15.3%	-16.9%	?	-17.3%
O=C(Nc1ccc2c(c1)CCC2)c1ncoc1-c1ccccc1F	-73.9*	8.2%	-5.9%	?	-19.1%
COC(=O)NC(NC(=S)Nc1ccc([N+](=O)[O-])cc1)C(Cl)(Cl)Cl (stereo not given)	-6.3	-9.7%	-5.7%	7.31µM*	7.31µM*
C#CC(CC)(CC)NC(=O)c1cc(S(=O)(=O)N2CCCCC2)ccc1N1CCOCC1	-1.5	8.1%	6.6%	-16.5%	-5.2%
COC(=O)NC(NC(=S)Nc1ccccc1OC)C(Cl)(Cl)Cl (stereo not given)	5.4	-0.3%	4.1%	-10.0%	7.8%
COc1cc(Cl)c(C)cc1NC(=O)CSC	1.0	14.2%	1.6%	3.9%	-1.9%
COc1ccccc1C1CCN(C(=O)c2cnn(-c3ccccc3)c2C)CC1	-6.8	-0.6%	-7.1%	14.6µM*	20.6µM*
SMILES	IL-1B inflam inh	HT1080-NT tox	HT1080 IDH1KD tx	TDP1 cell noCPT	TDP1 cell CPT
CCN(C(=O)CN1C(=O)S/C(=C\C=C\c2ccccc2)C1=O)C1CCS(=O)(=O)C1 (stereo not given)	-26.4	0.9%	0.0%	1.46µM*	1.84µM*
CCN1C(=NCc2ccco2)N[C@@H](c2cccc(C(F)(F)F)c2)C(C(=O)OC)=C1C	0.0	-2.8%	-12.4%	?	16.4µM*
Cc1cc(=O)n2nc(N3CCCC(C(=O)NCCc4ccccc4)C3)sc2n1 (stereo not given)	-4.8	-2.0%	1.9%	-24.4%	-42.3%
CN(/N=C\c1ccc(O)c(O)c1)c1nc(-c2ccccc2)cc(-c2ccccc2)n1	-60.7*	?	?	1.46µM*	0.82µM*
CN1CCN(C(=O)CCN2C(=O)/C(=C\c3ccccc3F)SC2=S)CC1	-50.9*	-12.5%	?	?	-103.9%
Cc1ccc(NC(=S)NC(=O)c2ccc(-c3ccc(Cl)cc3)o2)c(O)c1	0.0	?	?	20.6µM*	20.6µM*
O=[N+]([O-])c1cccnc1NCc1cccs1	0.0	4.6%	3.0%	2.1%	-0.3%
Cc1ccccc1C(=O)NC(NC(=O)c1ccccc1C)c1cccc([N+](=O)[O-])c1	-12.4	0.1%	20.4%	?	-15.1%
CC(OC(=O)c1ccc(C#N)cc1)C(=O)Nc1ccc(Cl)cn1 (stereo not given)	-7.2	-49.7%	-7.2%	-12.2%	-14.0%
CCOC(=O)C1(Cc2cccc(OC)c2)CCN(CC2CC=CCC2)CC1 (stereo not given)	32.7	-19.5%	-10.6%	23.1µM*	?
Cc1nn(-c2ccccc2)c2sc(C(=O)OCc3nnc(-c4ccccc4)o3)cc12	56.5	-2.6%	-13.4%	?	-29.7%
Cc1ccn2c(NC(=O)C(C)(C)Oc3ccc(Cl)cc3)c(-c3cccs3)nc2c1	?	?	?	18.4µM*	?
COc1ccc2cc(C(=O)C3CCCN(C(=O)c4cccnc4)C3)ccc2c1 (stereo not given)	-29.7	1.9%	3.1%	?	?
O=C(C(=Cc1ccc(F)cc1)C(=O)c1ccccc1)c1ccccc1	-112.0*	?	?	16.4µM*	?
C[C@@H](C(=O)NCc1ccc(S(C)(=O)=O)cc1)[C@@H]1C[C@@]1(C)[C@@H](NC(=O)OCc1ccccc1)c1ccccc1	-4.4	8.9%	0.3%	14.6µM*	20.6µM*
CCN(C(=O)COC(=O)CNS(=O)(=O)c1ccc(C)cc1)C1CCS(=O)(=O)C1 (stereo not given)	-5.9	10.8%	-0.3%	4.7%	-1.9%
COc1ccc(C2=NOC(Cn3nc(-c4ccccc4)cc3C(=O)NCc3ccco3)C2)cc1 (stereo not given)	22.2	17.1%	5.5%	-0.2%	?
COc1ccc(-c2c(C(C)=O)c(C)nc3sc4c(c23)NC(c2ccccc2)NC4=O)cc1 (stereo not given)	33.0	2.5%	6.3%	-26.9%	1.5%
Cn1cc(S(=O)(=O)N2CCc3ccccc32)cc1C(=O)NC(C)(C)C	36.0	?	-10.0%	2.59µM*	3.26µM*
O=C(Nc1ccc(S(=O)(=O)NC2=NCCCCC2)cc1)c1cc(F)c(F)cc1Cl	0.8	5.7%	2.6%	?	-28.5%
CNC(=O)c1ccc(-c2cc3onc(-c4ccccc4)c3c(=O)n2C)cc1	0.0	-1.1%	1.3%	23.1µM*	18.4µM*
COc1ccc(-c2ccc3c(c2)S(=O)(=O)c2cccc(C(=O)N4CCN(c5ccc(Cl)cn5)CC4)c2C3=O)cc1OC	61.4	4.9%	-3.0%	?	-5.1%
